Source: PubChem (National Center for Advancing Translational Sciences (NCATS))
Hits are enriched below; roughly 5.8% of the tested compounds scored in any of these assays.
TRPV1 ag: HTS Assay for Compounds that Act as Agonists of the Vanilloid Receptor 1; Transient receptor potential cation channel subfamily V member 1 (Homo sapiens), Q8NER1; TRPV1-expressing cells, Fluo-8 calcium influx, agonist mode; activation, % at 8.33 µM; hit rate 0.19% among 320,000; AID 540275, 2011; in the data active = activation above about 80%; inconclusive = between about 30% and that limit; note: 0% is about no effect
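TRPV1-expressing cells were cultured overnight at 35.5C and loaded with Fluo-8 calcium dye for 40 to 90 min at room temperature. After a 10 s baseline, compound was added and calcium influx was read kinetically for 3 min (ex 480/em 520 nm).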
Gal4-VP16 FLuc: VP16 counterscreen qHTS for inhibitors of ROR gamma transcriptional activity; hit rate 3.5% among 310,000; Potency, µM (titrated, usually from 53.6 µM), inactives show at the highest dose activity, negative = inhibition, hits mostly inhibitors; Drosophila S2 Gal4-VP16 UAS-luciferase, luminescence, 20 h;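 note: Gal4-VP16 expression switched on by copper sulfate through the metallothionein promoter; potency is the fitted concentration of half-maximal effect; % is set by controls: 0 for no effect and ±100 for the full control effect; nearly all actives have a fitted effect of over 50% in size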
RORgamma inh: qHTS for inhibitors of ROR gamma transcriptional activity; Nuclear receptor ROR-gamma (Mus musculus), P51450; Drosophila S2 Gal4-RORgamma UAS-luciferase reporter, 20 h; Potency, µM (series often up to 53.6 µM), for inactives: top-dose activity change, negative = inhibition, most hits filed as inhibitors; hit rate 5.4% among 310,000; AID 2551, 2010; note: potency is the fitted concentration of half-maximal effect; % is set by controls: 0 for no effect and ±100 for the full control effect; nearly all actives have a fitted effect of over 60% in size
Target sequence (P51450 whole entry, looked up, the tested form may be a part): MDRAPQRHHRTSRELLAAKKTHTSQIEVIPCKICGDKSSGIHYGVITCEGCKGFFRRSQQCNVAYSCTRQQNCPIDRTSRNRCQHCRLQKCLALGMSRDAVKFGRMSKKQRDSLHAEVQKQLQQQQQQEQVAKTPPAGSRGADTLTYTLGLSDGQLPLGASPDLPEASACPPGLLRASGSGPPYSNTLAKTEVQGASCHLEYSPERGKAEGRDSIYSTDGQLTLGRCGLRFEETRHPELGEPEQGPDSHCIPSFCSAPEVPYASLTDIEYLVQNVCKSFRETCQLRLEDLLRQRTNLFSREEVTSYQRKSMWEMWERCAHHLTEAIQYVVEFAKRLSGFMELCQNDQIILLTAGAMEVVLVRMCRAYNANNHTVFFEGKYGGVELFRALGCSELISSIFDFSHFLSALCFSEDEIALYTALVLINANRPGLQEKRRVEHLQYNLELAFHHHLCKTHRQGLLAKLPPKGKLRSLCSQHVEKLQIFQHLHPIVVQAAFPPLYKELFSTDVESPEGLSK
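Using a luciferase readout, inhibitors were identified by reduced reporter activity in Drosophila cells coexpressing a copper-inducible Gal4–ROR gamma fusion and UAS-driven Photinus luciferase, incubated 20 hr after 700 uM copper sulfate.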
TRPV1 potentiator: HTS Assay for Compounds that Act as Potentiators of the Vanilloid Receptor 1; Transient receptor potential cation channel subfamily V member 1 (Homo sapiens), Q8NER1; TRPV1-expressing cells, Fluo-8 calcium influx, capsaicin EC20 potentiation; potentiation, % at 8.33 µM; hit rate 0.02% among 320,000; AID 540277, 2011; in the data active = potentiation above about 80%; inconclusive = between about 30% and that limit; note: 0% is about no effect
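Fluo-8 calcium influx in TRPV1-expressing cells, kinetic read (ex 480/em 520 nm). Compound added and read 3 min for agonist activity, followed by capsaicin at EC20 final and 2 min further read for enhancement.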
uPA generation: qHTS for Inhibitors of Cell Surface uPA Generation; hit rate 0.31% among 330,000; AID 540303, 2011; cell surface uPA generation assay, qHTS; Potency, µM (top dose mostly 38.3 µM), for inactives: at the top dose activity change, negative = inhibition, hits mostly inhibitors; active = well fitted inhibition curve with a large enough effect; inconclusive = small, poorly fitted or top-dose-only effect; inactive = no such curve, though single readings can be large or run the other way; tested in mouse RAW 264.7 cells; note: potency is the fitted concentration of half-maximal effect; % is set by controls: 0 for no effect and ±100 for the full control effect; nearly all actives have a fitted effect of over 55% in size
An asterisk follows results filed as active; [ ] = dose if it differs, or a comment. Unless noted, calls come from the whole dose curve; as a rule, active = well fitted curve in the direction sought with a large enough effect; inconclusive = small, poorly fitted or top-dose-only effect, or another doubt; inactive = no such curve, though single readings can be large; an effect the other way counts as inactive or inconclusive.

`N#Cc1ccc(S(=O)(=O)N2CCCN(c3ccc(C(F)(F)F)cn3)CC2)cc1` gave TRPV1 ag 81*, Gal4-VP16 FLuc -14%, RORgamma inh inconclusive, TRPV1 potentiator -25 and uPA generation -1%.
`O=C(N/N=C\c1ccc(Sc2ccccn2)o1)c1cccc(F)c1` gave TRPV1 ag 2, Gal4-VP16 FLuc -15%, RORgamma inh 10µM*, TRPV1 potentiator 9 and uPA generation 4%.
`CC(C)(C)c1ccc(C(=O)N2CCCCCC2=O)cc1` gave TRPV1 ag 13, Gal4-VP16 FLuc 2.2µM*, RORgamma inh inconclusive, TRPV1 potentiator -11 and uPA generation 2%.
COc1cc(NC(=O)c2ccnn2C)c(OC)cc1Cl was read as TRPV1 ag -2, Gal4-VP16 FLuc -15%, RORgamma inh -17%, TRPV1 potentiator -3 and uPA generation 5%.
COc1ccc(CCn2c(S)nc3ccccc3c2=O)cc1 was read as TRPV1 ag 6, Gal4-VP16 FLuc inconclusive, RORgamma inh 3.2µM*, TRPV1 potentiator -7 and uPA generation 4%.
COc1cccc(C2C=C(c3ccc(Br)s3)Nc3ncnn32)c1OC (configuration not stated) was read as TRPV1 ag -1, Gal4-VP16 FLuc inconclusive, RORgamma inh -119%, TRPV1 potentiator -2 and uPA generation -2%.
COc1ccc(CC(=O)NCc2ccccn2)cc1OC was read as TRPV1 ag -1, Gal4-VP16 FLuc -6%, RORgamma inh 11µM*, TRPV1 potentiator 17 and uPA generation 3%.
Screening COc1ccccc1-c1nc(NCc2ccccc2)c2ccccc2n1 returned Gal4-VP16 FLuc inconclusive and RORgamma inh 35µM*.
Screening COc1ccccc1NC(=S)NCc1ccccc1 returned TRPV1 ag 9, Gal4-VP16 FLuc inconclusive, RORgamma inh 14µM*, TRPV1 potentiator 4 and uPA generation -1%.
`C[C@H](NC(N)=O)C(=O)OCC(=O)NCc1cccs1` gave TRPV1 ag 0, Gal4-VP16 FLuc 2%, RORgamma inh -2%, TRPV1 potentiator 4 and uPA generation 2%.
For C/C(=N\NC(=O)C(=O)Nc1ccc(C)c(Cl)c1)c1ccncc1 the results were TRPV1 ag 5, Gal4-VP16 FLuc inconclusive, RORgamma inh inconclusive, TRPV1 potentiator 13 and uPA generation -3%.
Screening Cc1cc(=O)[nH]c(NN=C2CCC(C(C)(C)C)CC2)n1 (configuration not stated) returned TRPV1 ag 14, Gal4-VP16 FLuc -11%, RORgamma inh 8%, TRPV1 potentiator -16 and uPA generation 9%.
Screening CCOCC(=O)Nc1cc(C)on1 returned TRPV1 ag -2, Gal4-VP16 FLuc 8%, RORgamma inh 4%, TRPV1 potentiator 9 and uPA generation 7%.
O=[N+]([O-])c1ccc(COc2cccc(CNc3ccc(F)cc3)c2)cc1 was read as TRPV1 ag -4, Gal4-VP16 FLuc 5%, RORgamma inh 23%, TRPV1 potentiator 8 and uPA generation 0%.
NC(=S)N/N=C/c1ccccc1OC(=O)c1cc2ccccc2oc1=O was read as TRPV1 ag 1, Gal4-VP16 FLuc 7.1µM*, RORgamma inh 7.1µM*, TRPV1 potentiator -8 and uPA generation -1%.
`CCCCc1cc(=O)oc2cc(O)cc(O)c12` gave TRPV1 ag 0, Gal4-VP16 FLuc 22µM*, RORgamma inh -38%, TRPV1 potentiator 8 and uPA generation -8%.
Screening S=C(NCCc1ccc(Cl)cc1)NC1CCCC1 returned TRPV1 ag inconclusive, Gal4-VP16 FLuc 6.3µM*, RORgamma inh 2µM*, TRPV1 potentiator 8 and uPA generation 1%.
`COc1ccc(NS(=O)(=O)c2cccc(C(=O)NCc3ccco3)c2)cc1` gave TRPV1 ag -2, TRPV1 potentiator 9 and uPA generation -8%.
For COC(=O)c1ccc(C(NC(=O)OCc2ccccc2)/C(=C/[C@@H](C)C(=O)NCc2ccc(OC)c(OC)c2)c2cccnc2)cc1 (some centres not stated) the results were Gal4-VP16 FLuc -10% and RORgamma inh 3%.
Screening CCOc1ccc(C(=O)NCCc2ccc3c(c2)OCCO3)cc1 returned TRPV1 ag -2, Gal4-VP16 FLuc -5%, RORgamma inh inconclusive, TRPV1 potentiator -1 and uPA generation -2%.
Screening O=C(/C=C/c1ccc(Cl)cc1)NC(=S)Nc1ccc(N2CCOCC2)c(Cl)c1 returned TRPV1 ag -3, Gal4-VP16 FLuc 5.6µM*, RORgamma inh inconclusive, TRPV1 potentiator -2 and uPA generation -13%.
CC1CCCCN1c1nc(-c2ccncc2)nc2ccccc12 (configuration not stated) was read as TRPV1 ag inconclusive, Gal4-VP16 FLuc -19%, RORgamma inh 11µM*, TRPV1 potentiator -42 and uPA generation 4%.
Cc1csc(/C(C#N)=N/O)n1 was read as TRPV1 ag 4, Gal4-VP16 FLuc inconclusive, RORgamma inh 20%, TRPV1 potentiator 28 and uPA generation 4%.
`COC(=O)[C@H](Cc1ccccc1)NC(=O)NCc1cccs1` gave TRPV1 ag 1, Gal4-VP16 FLuc 3%, RORgamma inh 22% and TRPV1 potentiator -15.
For Cc1ccc(NC(=O)CCNC(=O)Cn2cnc3ccccc3c2=O)cc1F the results were TRPV1 ag -1, Gal4-VP16 FLuc -5%, RORgamma inh 12%, TRPV1 potentiator -1 and uPA generation 0%.
Screening Cc1cc(C)nc(SCc2nc3ccccc3n2C)n1 returned TRPV1 ag 1, Gal4-VP16 FLuc inconclusive, RORgamma inh -16%, TRPV1 potentiator 7 and uPA generation 0%.
Screening Cc1ccc(NC(=S)Nc2ccc(S(=O)(=O)Nc3ncccn3)cc2)cc1Cl returned TRPV1 ag 2, Gal4-VP16 FLuc inconclusive, RORgamma inh 32µM* and TRPV1 potentiator inconclusive.
For Cc1ccc2[nH]c3nc(CCCn4ccnc4-c4ccccc4)nnc3c2c1 the results were Gal4-VP16 FLuc -8%[10 µM] and RORgamma inh 9%[10 µM].
For O=C(Nc1cc(Cl)ccc1N1CCOCC1)c1cccnc1Cl the results were TRPV1 ag 17, Gal4-VP16 FLuc 12%, RORgamma inh -1%, TRPV1 potentiator -14 and uPA generation 2%.
